Measured values published in PubChem BioAssay AID778 (Sanford-Burnham Center for Chemical Genomics, 2007).
In all, about 96,000 compounds went through this assay and about 20,000 (21%) were called active.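 The calls were made as follows: active = CYP2C19 inhibition above a set limit at 5 µM in the primary screen (cut at about 50% in these data); inactive = the rest.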 Not all results are given here.

Each compound was assayed against Cytochrome P450 2C19 (Homo sapiens) (UniProt P33261) (assay: blockers of cytochrome P450 2C19 activity – biochemical, luminescence, ADME assay, primary screen (AID 778;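 also: plate controls were negative control wells for no effect and 2.5 mM tranylcypromine positive control for full effect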)). Settings: CYP2C19 Supersomes, luciferin-H EGE luminescence, 30 min; at 5 µM; stronger effect = higher value.
Sequence of Cytochrome P450 2C19 (Homo sapiens) (P33261 whole entry, looked up): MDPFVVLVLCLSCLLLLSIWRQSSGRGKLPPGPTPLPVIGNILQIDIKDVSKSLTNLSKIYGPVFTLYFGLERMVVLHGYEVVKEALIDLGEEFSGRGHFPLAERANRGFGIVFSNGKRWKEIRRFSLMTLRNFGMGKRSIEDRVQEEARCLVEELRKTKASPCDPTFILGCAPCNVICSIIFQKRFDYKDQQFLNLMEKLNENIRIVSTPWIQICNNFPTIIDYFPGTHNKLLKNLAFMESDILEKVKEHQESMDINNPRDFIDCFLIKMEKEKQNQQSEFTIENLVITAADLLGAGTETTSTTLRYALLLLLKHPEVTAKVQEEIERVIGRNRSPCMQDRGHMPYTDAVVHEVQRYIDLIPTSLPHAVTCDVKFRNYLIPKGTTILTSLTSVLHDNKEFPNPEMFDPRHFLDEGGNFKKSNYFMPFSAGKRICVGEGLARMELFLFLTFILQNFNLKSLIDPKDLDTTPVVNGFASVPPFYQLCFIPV

Row | Compound | inhibition
1 | CCN(CC)Cc1csc2ccc(Br)cc12 | 5.2% (inactive)
2 | CCOC(=O)C1=C(C)NC2=C(C(=O)CC(C)(C)C2)C1c1ccsc1 (stereo not drawn) | 50.4% (active)
3 | CCCC(=O)Nc1nc2ccc(NC(=O)c3cccnc3)cc2s1 | 16.4% (inactive)
4 | CCOC(=O)c1nnn(CC(=O)Nc2cccc(F)c2)c1C(=O)OCC | 95.7% (active)
5 | CC(=O)c1cccc(NC(=O)Nc2ccc(C)cc2)c1 | -13.3% (inactive)
6 | COC(=O)[C@H](CCSC)NC(=O)Nc1ccc(OC)cc1 | 38% (inactive)
7 | CCOC(=O)Cn1c(-c2cccnc2Cl)nc2ccccc21 | -2% (inactive)
8 | CCOC(=O)CNC(=O)CSc1nnc(COc2ccc(Cl)cc2)n1CC | 14.7% (inactive)
9 | CCc1ccc(CCC(=O)Nc2ccc(S(N)(=O)=O)cc2)o1 | -6.2% (inactive)
10 | Cc1[nH]c2ccccc2c1C(=O)CSCC(=O)O | 0.7% (inactive)
11 | CC(C)c1ccc(Nc2ncccc2C#N)cc1 | 22.2% (inactive)
12 | O=C(NCc1cccnc1)c1cn(-c2ccccc2)nc1-c1cccs1 | 89.6% (active)
13 | CCCN(CCC)CCNC(=O)c1cc2c(C)nc3ccccc3c2o1 | -9.3% (inactive)
14 | CC(C)c1ccc(C(=O)NCCCc2ccccc2)cc1 | 14.8% (inactive)
15 | CCSc1nc(C)nc2c1oc1ccccc12 | 15.2% (inactive)
16 | O=C(Nc1ccccc1N1CCCCC1)c1cccc(F)c1 | 19% (inactive)
17 | Cc1ccc(Oc2nc3ccccc3n3c(C)nnc23)cc1 | -14.5% (inactive)
18 | Cc1ccc(CNC(=O)COc2ccc(S(=O)(=O)NC(C)C)cc2)cc1 | 38.8% (inactive)
19 | OC(c1ccccc1)c1nccn1Cc1ccccc1 (stereo not drawn) | 81.9% (active)
20 | OCCNCCCCOc1ccccc1F | -2.2% (inactive)
21 | CN(C)c1ccc(NC(=O)c2ccncc2)c2ccccc12 | 90.3% (active)
22 | O=C(c1ccc(Cl)cc1)c1cnc(Nc2ccccc2)s1 | -10.7% (inactive)
23 | Cc1cc(C)nc(N(C#N)CC(=O)Nc2ccccc2)n1 | -2.6% (inactive)
24 | CCS(=O)(=O)N1CCN(C(=O)c2cccs2)CC1 | 56.5% (active)
25 | CCc1ccc(-c2nnn(Cc3nn[nH]n3)n2)cc1 | 14.2% (inactive)

Row | Compound | inhibition
26 | O=C(NC1CCCCC1)c1ccc(CNc2c(N3CCOCC3)c(=O)c2=O)cc1 | 9.7% (inactive)
27 | COc1ccc(NC2CC(=O)N(C)C2=O)cc1 (stereo not drawn) | -10.3% (inactive)
28 | Cc1cc(C)cc(OCc2nnc(SCC(=O)Nc3ccccc3)o2)c1 | 2.4% (inactive)
29 | CCCc1[nH]nc2c1C(c1ccc(Br)s1)C(C#N)=C(N)O2 (stereo not drawn) | 34.4% (inactive)
30 | COc1ccc(-n2nnc3c(=O)n(CC(=O)N4CCC(Cc5ccccc5)CC4)cnc32)cc1 | 4.8% (inactive)
31 | CCCC(=O)Nc1ccc2c(c1)nc1n2CCSC1 | -2.8% (inactive)
32 | COCc1[nH][nH]c(=O)c1C=Nc1ccc(F)cc1F | -10.3% (inactive)
33 | CCCCCNC(=O)Cc1ccc(OC)cc1 | 92.4% (active)
34 | Cc1cc2c(cc1C)N(C(=O)CN1C(=O)c3ccccc3C1=O)C(C)(C)c1ssc(=S)c1-2 | 3.4% (inactive)
35 | Cn1c(=NC(=O)CSCC(=O)N2CCOCC2)sc2ccccc21 | 46.6% (inactive)
36 | O=C1CCCC2=C1C(c1ccccc1)n1c(s/c(=C/c3cccc(F)c3)c1=O)=N2 (stereo not drawn) | 34.6% (inactive)
37 | Cc1ccc(OCC(=O)N/N=C/c2ccncc2)cc1 | 96.3% (active)
38 | O=C1c2ccccc2-c2ncnc3c(N4CCOCC4)cc(N4CCOCC4)c1c23 | 29.6% (inactive)
39 | COc1ccc(C2CC(=O)Nc3cc(C)c(C)cc32)c(OC)c1OC (stereo not drawn) | 94.5% (active)
40 | COc1ccc(C(=O)N2CCC(C(=O)Nc3cccc(C)c3)CC2)cc1OC | -3.6% (inactive)
41 | COC(=O)Nc1sc2nc(C)cc(C)c2c1-n1cccc1 | 19.5% (inactive)
42 | COc1ccccc1CCNC(=O)c1cnccn1 | 22.6% (inactive)
43 | CC(C)(C)OC(=O)c1c(N)n(CCCN2CCCC2=O)c2nc3ccccc3nc12 | -3.9% (inactive)
44 | CCCCOc1ccc(C(=O)NCc2ccco2)cc1 | 20.2% (inactive)
45 | COc1nc(Oc2ccc(=O)n(C)n2)nc(N(C)C)n1 | -17.1% (inactive)
46 | Oc1ccccc1/C=N/n1c(-c2cccs2)n[nH]c1=S | -14.5% (inactive)
47 | CC(C)OC(=O)C(C#N)c1nc2ccccc2nc1N1CCN(Cc2ccccc2)CC1 (stereo not drawn) | 30.6% (inactive)
48 | CCOc1nnc(C)c2c(C)n(-c3cccc(Cl)c3)nc12 | 45.7% (inactive)
49 | CC1(C)CC(=O)C(C=NCCN2CCN(C(=S)Nc3cccc(Cl)c3)CC2)=C(O)C1 | 60.5% (active)
50 | CCOC(=O)c1c(C)[nH]c(C(=O)COc2ccc3c(c2)OCO3)c1C | 78.4% (active)

Row | Compound | inhibition
51 | Cc1cc(=O)oc2cc(NC(=O)C3CC(=O)N(Cc4ccccc4)C3)ccc12 (stereo not drawn) | 52.5% (active)
52 | CCSc1nnc(NC(=O)Cc2ccccc2OC)s1 | 36.5% (inactive)
53 | CC(C)OC(=O)CN1C(=O)c2ccccc2C1=O | 24% (inactive)
54 | O=C(CN1C(=O)CSc2ncccc21)N1CCOCC1 | 13% (inactive)
55 | O=C(O)C1CCN(C(=O)OCc2ccccc2)CC1 | 31.9% (inactive)
56 | O=C(O)CCN1C(=O)CC2(CCCCC2)C1=O | -6.7% (inactive)
57 | Cc1ccc(C(=O)NNC(=O)OC(C)(C)C)c(Cl)c1 | 14.6% (inactive)
58 | COc1cc(OC)c(-n2c(C)cc(C=O)c2C)cc1Cl | 93.2% (active)
59 | COc1ccc(-c2nnc(SCC(=O)c3cccs3)o2)c(OC)c1 | 14.1% (inactive)
60 | CCOC(=O)Cc1csc(NC(=O)CN(C)S(=O)(=O)c2ccc3c(c2)CCC(=O)N3)n1 | -17.1% (inactive)
61 | COC(=O)Cc1cc(=O)n(-c2nc3ccccc3s2)[nH]1 | 13.8% (inactive)
62 | CNC(=O)c1csc(-c2ccccc2)n1 | 23.7% (inactive)
63 | CC(=O)Nc1ccccc1OC(=O)N1CCOCC1 | 0.3% (inactive)
64 | CCc1cc(=O)oc2cc(C)cc(OC(C)C(=O)O)c12 (stereo not drawn) | -4.4% (inactive)
65 | C=CCn1c(N)c(S(=O)(=O)c2cccs2)c2nc3ccccc3nc21 | 80.5% (active)
66 | CC(=O)c1cc(C#N)c(SCC(=O)C(C)(C)C)nc1C | 34.4% (inactive)
67 | COc1ccc2[nH]c3c(=O)n(Cc4ccco4)cnc3c2c1 | 21.8% (inactive)
68 | Cc1ccc2nc(SCc3nnc(-c4ccccc4[N+](=O)[O-])o3)c(C#N)cc2c1 | 17.1% (inactive)
69 | Cc1ccc(SCC(=O)Nc2ncc(C)s2)cc1 | 49.5% (inactive)
70 | CCN1CCN(C(=O)c2cc3cc4ccc(OC)cc4nc3s2)CC1 | -9.4% (inactive)
71 | Cn1c(=NC(=O)C2CC2)sc2cc(F)cc(F)c21 | 13.8% (inactive)
72 | CCOC(=O)c1cnc(SC)nc1Sc1ccc(Cl)cc1Cl | 25.2% (inactive)
73 | O=C(CCCN1C(=O)c2ccccc2C1=O)Oc1ccc(Cl)cc1 | 14.2% (inactive)
74 | CCCc1nc2ccccc2c(=O)n1/N=C/c1ccc(O)c(O)c1 | 54.2% (active)
75 | Cc1nn(-c2ccccn2)c2c1C(c1ccncc1)C1=C(CC(C)(C)CC1=O)N2 (stereo not drawn) | 98.7% (active)

Row | Compound | inhibition
76 | COc1ccc(-c2noc(CN(C)S(=O)(=O)c3ccc(C)cc3)n2)cc1 | 40.2% (inactive)
77 | CCNc1nc(NCC)nc(N(C)n2cnnc2)n1 | -6% (inactive)
78 | O=c1c2cc3c(=O)n(CC4CCCO4)c(=O)c3cc2c(=O)n1CC1CCCO1 (stereo not drawn) | 0.8% (inactive)
79 | CCCN1C(=O)C(NC(C)=O)c2cc(OC)ccc21 (stereo not drawn) | -12.9% (inactive)
80 | CCCCOc1ccc(Cl)cc1CSc1nncn1N | 86.7% (active)
81 | Cc1ccc(S(=O)(=O)n2cnc3ccccc32)c(C)c1 | 4.5% (inactive)
82 | COc1ccc(N=Cc2c(O)[nH]c3ccccc23)cc1OC | 32.9% (inactive)
83 | CC1COC2C(O1)N(S(C)(=O)=O)CCN2S(C)(=O)=O (stereo not drawn) | -4.9% (inactive)
84 | COc1ccc(-c2nc3n(c2Br)CCC3)cc1 | 32.9% (inactive)
85 | CC(C)c1nc2ccc(C(=O)O)cc2[nH]1 | 12.1% (inactive)
86 | COc1ccc(OCC(=O)NNC(=O)c2ccc(-c3ccccc3)cc2)cc1 | -6% (inactive)
87 | COc1ccccc1C(=O)Nc1nc2nc(-c3ccccc3)cc(=O)n2[nH]1 | 7.1% (inactive)
88 | CC(C)CCOc1ccc(C(=O)C[N+]2(C)CCOCC2)cc1 | 12% (inactive)
89 | CC1(C)CC(=O)C=C(NCCCNC2CCCCC2)C1 | 9.8% (inactive)
90 | C=CCn1c(Cn2nnc3ccccc32)nnc1SCC(=O)N/N=C/c1cc(Br)cc(OC)c1O | 22.7% (inactive)
91 | C1=C(N2CCOCC2)/C(=C/c2nc3ccccc3[nH]2)CC1 | 20.6% (inactive)
92 | O=C(CN1C(=O)COc2ccccc21)NCCN1CCc2ccccc2C1 | 53.3% (active)
93 | COCCn1c(SCc2nc3cc(OC)c(OC)cc3c(=O)[nH]2)nnc1-c1ccncc1 | -13.4% (inactive)
94 | O=C(c1cc(-c2ccccc2O)on1)N1CCCC1 | 17.3% (inactive)
95 | O=C(NCc1ccco1)c1cccn2c(=O)c3c4c(sc3nc12)CCCC4 | 45.2% (inactive)
96 | Cc1cccc(NC(=O)N(Cc2cc3cc(C)cc(C)c3[nH]c2=O)CC2COCCO2)c1 (stereo not drawn) | 76.8% (active)
97 | Cc1ccc2c(c1)C(O)(CC(=O)c1cccnc1)C(=O)N2 (stereo not drawn) | 10.2% (inactive)
98 | O=C(CSCc1ccc([N+](=O)[O-])cc1)NCCSCc1ccccc1 | 21.3% (inactive)
